# Shown are actives, neighbours in structure and some others; about 3.4% of the full set was active somewhere.
# AmpC inh detg: qHTS Inhibitors of AmpC Beta-Lactamase (assay with detergent); P00811; AmpC hydrolysis of nitrocefin, absorbance 480 nm, 0.01% Triton; Potency, µM (titrated, usually from 114 µM), for inactives: at the highest dose activity change, negative = inhibition, usual class: inhibitors; 370,000 tested, 0.041% active;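 also: 0% = no-compound wells and -100% = no-enzyme wells; nearly all actives have a fitted effect of over 25% in size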
# Target sequence (P00811 whole entry, looked up): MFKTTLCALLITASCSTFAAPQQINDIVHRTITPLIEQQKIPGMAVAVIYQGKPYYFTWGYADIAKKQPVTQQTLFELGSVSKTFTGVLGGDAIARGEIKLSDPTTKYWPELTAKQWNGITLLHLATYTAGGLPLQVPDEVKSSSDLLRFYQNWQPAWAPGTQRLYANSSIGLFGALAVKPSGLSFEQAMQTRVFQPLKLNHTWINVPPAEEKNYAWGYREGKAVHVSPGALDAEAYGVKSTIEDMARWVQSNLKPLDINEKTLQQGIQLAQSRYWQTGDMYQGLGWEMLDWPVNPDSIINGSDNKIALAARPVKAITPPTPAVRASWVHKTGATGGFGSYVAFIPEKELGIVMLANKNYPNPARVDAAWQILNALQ
#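 20 mM phosphate pH 7.0 + 0.01% (detergent screen) or 0.0001% Triton X-100; 5.3 nM AmpC reagent; cpd preinc 15 min RT; nitrocefin (800 uM stock) to start; A480 q20 s × 4 min; Activity was normalised to no-enzyme and no-compound control wells.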
# Sm TGR inh: qHTS Assay for the Inhibitors of Schistosoma Mansoni Peroxiredoxins; Potency, µM (series often up to 114 µM), inactives show top-dose activity change, negative = inhibition, actives largely listed as inhibitors; AID 485364, 2010; purified TGR, DTNB reduction, TNB absorbance 405 nm; 360,000 tested, 3% active; Schistosoma mansoni thioredoxin glutathione reductase (TGR), Q962Y6; also: nearly all actives have a fitted effect of over 60% in size
#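 Kinetic colorimetric format: TGR-catalysed, NADPH-driven DTNB reduction monitored via TNB absorbance. Enzyme dispensed at 20 nM; compound exposure 15 min at room temperature before reaction start.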
# Giardia FBPA inh: qHTS Assay for Inhibitors of Fructose-1,6-bisphosphate Aldolase from Giardia Lamblia. purified Giardia FBPA. 290,000 tested, 0.71% active. AID 2451, 2010. Potency, µM (titrated, usually from 59.6 µM), without a hit: at the top dose activity, negative = inhibition, most hits filed as inhibitors; also: nearly all actives have a fitted effect of over 55% in size
#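 Giardia FBPA (40 nM reagent) was preincubated 10 min at RT with compound (up to 57.5 uM final), then substrate plus GAPDH/TPI/NAD/arsenate coupling system with diaphorase/resazurin was added; resorufin fluorescence (525/598 nm) was read after 20 min.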
# AmpC no deterg: qHTS Inhibitors of AmpC Beta-Lactamase (assay without detergent) | P00811 | AmpC nitrocefin hydrolysis, absorbance 480 nm, 0.0001% Triton | Potency, µM (top dose mostly 57.1 µM), without a hit: at the top dose activity change, negative = inhibition, most hits filed as inhibitors | 330,000 tested, 0.52% active | AID 485341, 2010;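 also: plate controls were no compound for no effect and no enzyme for full effect; nearly all actives have a fitted effect of over 20% in size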
#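 20 mM phosphate pH 7.0 + 0.01% (detergent screen) or 0.0001% Triton X-100; 5.3 nM AmpC reagent; cpd preinc 15 min RT; nitrocefin (800 uM stock) to start; A480 q20 s × 4 min; Activity was normalised to no-enzyme and no-compound control wells.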
# RE007 growth inh: qHTS Assay for Inhibitors of the HIV-1 protein Vpr | Potency, µM (series often up to 92.2 µM), for the others: at the highest dose activity change, negative = less growth, hits mostly inhibitors | 360,000 tested, 0.21% active | S. pombe RE007 Vpr strain, BacTiter-Glo ATP luminescence, 24 h | AID 651644, 2012; active = well fitted falling curve with a large enough effect; inconclusive = small, poorly fitted or top-dose-only effect; inactive = no such curve, though single readings can be large or run the other way; also: nearly all actives have a fitted effect of over 50% in size
#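 Fission yeast strain RE007, carrying one chromosomally integrated HIV-1 vpr copy, was seeded at OD 0.01 in PMG+AL medium with 23 nL pinned compound. After 24 h at 30 °C and 99% humidity, viability was read by BacTiter-Glo luminescence.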
# Active calls of the source: *; u = inconclusive; x = no result given; [ ] = dose if it differs, or a comment. Unless noted, calls follow the shape of the dose curve; as a rule, active = well fitted curve in the direction sought with a large enough effect; inconclusive = small, poorly fitted or top-dose-only effect, or another doubt; inactive = no such curve, though single readings can be large; an effect the other way counts as inactive or inconclusive. Unless noted, % is scaled to controls: 0 for no effect and ±100 for the full control effect; potency is read from the fitted curve at half-maximal effect.
SMILES,AmpC inh detg,Sm TGR inh,Giardia FBPA inh,AmpC no deterg,RE007 growth inh
O=C1NC(=S)S/C1=C\c1ccc(SCc2ccco2)o1,u,1.26µM*,-25.1%,-48.6%,-0.4%
Cc1ccc(N/N=C/c2c(O)n(-c3ccccc3)c(=O)[nH]c2=O)cc1,-3.8%,17.8µM*,-17.5%,-31.2%,88.3%
Cn1c(CC(=O)Nc2ccc(Cl)cc2)nnc1SCC(=O)N1CCOCC1,-11.7%,u,x,1.6%,11.4%
COC(=O)CCC(=O)OC1(C)C(=O)C2=CN(CCc3ccccn3)C(c3ccc(OC)cc3)=CC2=C(Br)C1=O (stereo not given),x,x,u,x,-13.2%
CCC(=O)N1c2ccccc2C(N(C(C)=O)c2ccccc2)CC1C (stereo not given),1.3%,10µM*,0.4%,25.7%,-1.4%
Cc1cccc(OCC(=O)OCC(=O)NCC2CCCO2)c1C (stereo not given),-1.3%,-10.3%,x,-21.2%,2.8%
CN1CCCN(Cc2nc(-c3ccc(Cl)cc3)no2)CC1,-1.9%,17.8µM*,-13.1%,17.3%,-2.8%
O=C(Nc1ccccc1)Nc1n[nH]c2nnc(-c3ccccc3)c(-c3ccccc3)c12,-6.3%,0.2%,u,31.6µM*,4.0%
Cc1cc(C)c2nc(N(CCCN(C)C)C(=O)c3ccc4c(c3)OCCO4)sc2c1,0.0%,-3.7%,x,168.1%,-18.1%
COc1ccc(-c2cn3c(n2)sc2cc(C(=O)NCC(C)c4ccccc4)ccc23)cc1 (stereo not given),1.5%,79.4µM*,x,x,x
Cc1ccccc1C(C(=O)NC1CCCCC1)N(C(=O)c1ccccn1)c1cccnc1 (stereo not given),-6.2%,3.8%,-2.2%,1.8%,-4.4%
NC(=O)C1CCN(C2CC(=O)N(Cc3ccc(N4CCCC4=O)cc3)C2=O)CC1 (stereo not given),-7.0%,35.5µM*,1.7%,-17.3%,u
C/C=C\C=C\C(=O)N1CC2(CC(c3cccc(NC(=O)CC)c3)=NO2)C[C@H]1C(N)=O (stereo not given in full),0.8%,2.51µM*,-11.9%,42.0%,-2.8%
COc1ccc(NC(=O)c2cccc3ccccc23)cc1,-18.0%,89.1µM*,-3.5%,-30.2%,2.1%
CC1=C(C(N)=O)C(c2ccc(C)o2)C(C(N)=O)=C(C)N1,0.3%,44.7µM*,-10.3%,-10.1%,35.6%
Oc1cc(-n2cccn2)c(O)cc1-n1cccn1,-7.2%,3.55µM*,u,-25.2%,x
CC(C)(C)n1nc2c(c1NC(=O)c1ccc([N+](=O)[O-])cc1)CS(=O)(=O)C2,-1.0%,27.8%,7.4%,-5.6%,-2.3%
Cc1c(/C(O)=C2\C(=O)C(=O)N(CCCN(C)C)C2c2cccs2)cnn1-c1ccccc1 (stereo not given),x,x,x,x,6.3%
Cc1oc(-c2ccccc2)nc1CS(=O)CC(=O)NC1CCCC1 (stereo not given),-4.8%,7.94µM*,7.6%,-15.1%,-0.8%
Cc1c(C(=O)Oc2cc(N)n(S(C)(=O)=O)n2)cccc1[N+](=O)[O-],-3.8%,8.91µM*,-6.0%,-22.6%,4.1%
CC(CCc1ccccc1)NC(=O)CSc1cccc[n+]1[O-] (stereo not given),-10.7%,0.5%,4.4%,-19.5%,-11.0%
O=S(=O)(O)c1cccc(N=Nc2c(O)ccc3ccccc23)c1,-7.9%,20µM*,9.1%,-21.7%,-20.0%
CCC(C)Sc1cc(C(F)(F)F)c(C(=O)Nc2ccc(Cl)cc2)cn1 (stereo not given),7.8%,10.1%,-4.1%,10µM*,2.7%
NS(=O)(=O)c1ccc(CCNC(=O)c2ccc[nH]c2=S)cc1,-9.6%,-3.5%,5.3%,-19.2%,8.91µM*
CCCSc1nc(O)c(C2OC(=O)c3c2ccc(OC)c3OC)c(=O)n1-c1ccccc1 (stereo not given),u,11.2µM*,20.8%,-20.7%,5.6%
Cc1ccc(NC2=C(Cl)C(=O)OC2OC(=O)c2ccco2)cc1C (stereo not given),-11.9%,u,-3.7%,-41.3%,x
O=S(=O)(Nc1cccc2cccnc12)c1ccccc1O,x,x,19.9µM*,x,x
NNC(=O)c1cc(Cl)ccc1Cl,-8.4%,-7.9%,1.0%,-9.8%,0.3%

# Compound activity as filed in PubChem BioAssay.
